Test results as given in PubChem BioAssay (NCI).
About 79,000 compounds went through this panel and 15% of them were active in at least one assay; those are over-represented in the sample as a whole. Activity calls are given as the source filed them. No stated cut-off is given here; in the data, active means growth inhibition above about 70%; inactive means the rest.

What was measured:
[1] = NCI Yeast Anticancer Drug Screen. Data for the rad52 strain (AID 147);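 further: 0% = growth of vehicle-treated control cultures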; details: S. cerevisiae rad52 mutant growth inhibition, hits give high values
How it was run: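 The repair-mutant yeast strain was incubated with compounds, then growth was read and inhibition derived relative to vehicle.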

[2] = NCI Yeast Anticancer Drug Screen. Data for the wt1 strain (AID 149);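 further: 0% = growth of vehicle-treated wt1 cultures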; details: S. cerevisiae wt1 strain (SPY 50644) growth inhibition, hits give high values
How it was run: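 The wt1 strain was treated with compounds, and growth was compared with vehicle-treated cultures to give inhibition.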

[3] = NCI Yeast Anticancer Drug Screen. Data for the rad50EPP+ strain (AID 151);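 further: 0% = growth of vehicle-treated control cultures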; details: S. cerevisiae rad50 mutant strain, hits give high values
How it was run: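 Vehicle-normalised growth inhibition; rad50EPP+ yeast strain, altered in DNA damage repair, compound-treated.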

[4] = NCI Yeast Anticancer Drug Screen. Data for the mgt1 strain (AID 153); details: S. cerevisiae mgt1 mutant growth inhibition, hits give high values
How it was run: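 Vehicle-normalized growth inhibition is determined in mgt1 yeast, a strain selected for a defined alteration in DNA repair or cell cycle control.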

[5] = NCI Yeast Anticancer Drug Screen. Data for the rad50 strain (AID 155);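 further: 0% = growth of vehicle-only cultures of the same strain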; details: S. cerevisiae rad50 strain growth inhibition, hits give high values
How it was run: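 Cells are treated with compound, grown, and their growth is then scored against vehicle-only cultures of the same repair-deficient yeast strain.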

[6] = NCI Yeast Anticancer Drug Screen. Data for the mec2-1 strain (AID 157); details: S. cerevisiae mec2-1 strain, hits give high values
How it was run: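 Mutant yeast (mec2-1) grown with compound; growth inhibition relative to vehicle control reported.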

[7] = NCI Yeast Anticancer Drug Screen. Data for the rad14 strain (AID 159);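 further: 0% = growth of vehicle-treated control cultures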; details: S. cerevisiae rad14 strain growth inhibition, hits give high values
How it was run: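 Readout: yeast growth inhibition, referenced to vehicle-only cultures. Strain bears a defined alteration in DNA damage repair.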

[8] = NCI Yeast Anticancer Drug Screen. Data for the sgs1 mgt1 strain (AID 161);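 further: 0% = growth of cultures given vehicle only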; details: S. cerevisiae sgs1 mgt1 strain, hits give high values
How it was run: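 Compounds are added to genetically altered yeast, and growth is compared with cultures given vehicle alone to give percent inhibition.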

[9] = NCI Yeast Anticancer Drug Screen. Data for the CLN2oe strain (AID 163);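 further: 0% = growth of vehicle-only control cultures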; details: S. cerevisiae CLN2oe strain, hits give high values
How it was run: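 Compounds are applied to yeast harbouring a defined cell-cycle control change; reduced growth compared with vehicle-treated controls gives the value.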

[10] = NCI Yeast Anticancer Drug Screen. Data for the cln2 rad14 strain (AID 165);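 further: 0% = growth equal to vehicle treated cultures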; details: S. cerevisiae cln2 rad14 strain, hits give high values
How it was run: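 Readout is yeast growth inhibition versus vehicle-treated controls, using a strain with cln2 and rad14 alterations exposed to compound.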

[11] = NCI Yeast Anticancer Drug Screen. Data for the bub3 strain (AID 167); details: S. cerevisiae bub3 mutant strain, hits give high values
How it was run: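 Part of a panel of yeast mutants defective in DNA damage repair or cell cycle regulation. Each strain is grown with compound, and inhibition is calculated relative to solvent-treated cultures.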

[12] = NCI Yeast Anticancer Drug Screen. Data for the wt2 strain (AID 169);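 further: 0% = growth of vehicle-treated yeast cultures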; details: S. cerevisiae wt2 strain growth inhibition, hits give high values
How it was run: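 Against vehicle-treated controls, the growth of yeast exposed to each compound was compared, and the inhibition was recorded.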

[13] = NCI Yeast Anticancer Drug Screen. Data for the mlh1 strain (AID 171);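 further: 0% = growth of vehicle-treated control cultures of the same strain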; details: S. cerevisiae mlh1 strain growth inhibition, hits give high values
How it was run: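 Measured: yeast growth. Reference: vehicle-treated controls. Organism: strain with a defined alteration affecting DNA damage repair or cell cycle control, treated with compound.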

[14] = NCI Yeast Anticancer Drug Screen. Data for the sgs1 strain (AID 173);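 further: 0% = growth of vehicle-only control cultures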; details: S. cerevisiae sgs1 mutant, hits give high values
How it was run: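 Each compound was added to cultures of the altered yeast strain. Growth was recorded, and inhibition was derived by comparison with vehicle controls.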

[15] = NCI Yeast Anticancer Drug Screen. Data for the mlh1 rad18 strain (AID 175); details: S. cerevisiae mlh1 rad18 strain growth inhibition, hits give high values
How it was run: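 Genetically defined yeast (DNA repair-deficient) exposed to compounds; growth inhibition determined relative to vehicle.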

[16] = NCI Yeast Anticancer Drug Screen. Data for the rad18 strain (AID 177); details: S. cerevisiae rad18 mutant growth inhibition, hits give high values
How it was run: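 Vehicle-treated cultures served as the baseline for scoring compound-induced growth inhibition in DNA-repair-mutant yeast.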

[17] = at 5.0 µM (retest, dose inferred, filed as 0.5)
[18] = at 50.0 µM (retest, dose inferred, filed as 5.0)

Measured: growth inhibition

S=C1SCN(CCc2ccccc2)CN1CCc1ccccc1
active: [3]; at 11.0 µM 85% | [3]; at 33.0 µM 92% | [3]; at 100.0 µM 81% | [6]; at 50.0 µM 71.8% | [8]; at 50.0 µM 76.2% | [11]; [18] 72% | [11]; at 50.0 µM 79.1% | [15]; [18] 80%
inactive: [1]; at 1.2 µM 12% | [1]; at 3.7 µM 21% | [1]; at 11.0 µM 46% | [1]; at 33.0 µM 63% | [1]; at 100.0 µM 46% | [2]; at 1.2 µM 16% | [2]; at 3.7 µM -1% | [2]; at 11.0 µM 46% | [2]; at 33.0 µM 45% | [2]; at 100.0 µM 10% | [3]; at 1.2 µM 26% | [3]; at 3.7 µM 51% | [4]; at 1.2 µM 1% | [4]; at 3.7 µM 0% | [4]; at 11.0 µM 35% | [4]; at 33.0 µM 42% | [4]; at 100.0 µM 26% | [5]; at 1.2 µM -12% | [5]; at 3.7 µM 5% | [5]; [17] 7% | [5]; at 11.0 µM 50% | [5]; at 33.0 µM 64% | [5]; [18] 38% | [5]; at 50.0 µM 55% | [5]; at 100.0 µM 52% | [6]; at 1.2 µM -3% | [6]; at 3.7 µM 1% | [6]; [17] 24% | [6]; at 11.0 µM 52% | [6]; at 33.0 µM 54% | [6]; [18] 55% | [6]; at 100.0 µM 38% | [7]; at 1.2 µM -20% | [7]; at 3.7 µM -4% | [7]; at 11.0 µM 2% | [7]; at 33.0 µM 34% | [7]; at 100.0 µM 16% | [8]; [17] 9% | [8]; [18] 48% | [9]; at 1.2 µM 3% | [9]; at 3.7 µM 10% | [9]; at 11.0 µM 25% | [9]; at 33.0 µM 45% | [9]; at 100.0 µM 17% | [10]; [17] 12% | [10]; [18] 12% | [10]; at 50.0 µM 22.1% | [11]; at 1.2 µM -2% | [11]; at 3.7 µM 3% | [11]; [17] -4% | [11]; at 11.0 µM 23% | [11]; at 33.0 µM 53% | [11]; at 100.0 µM 42% | [12]; at 1.2 µM 6% | [12]; at 3.7 µM 3% | [12]; at 11.0 µM 53% | [12]; at 33.0 µM 63% | [12]; at 100.0 µM 47% | [13]; at 1.2 µM -3% | [13]; at 3.7 µM -10% | [13]; at 11.0 µM 20% | [13]; at 33.0 µM 40% | [13]; at 100.0 µM 19% | [14]; at 1.2 µM -5% | [14]; at 3.7 µM 16% | [14]; at 11.0 µM 31% | [14]; at 33.0 µM 59% | [14]; at 100.0 µM 48% | [15]; [17] -9% | [15]; at 50.0 µM 58% | [16]; at 1.2 µM 15% | [16]; at 3.7 µM 25% | [16]; at 11.0 µM 47% | [16]; at 33.0 µM 65% | [16]; at 100.0 µM 39%

O=c1[nH]cc(/C=N\Nc2ccccc2)c(=O)[nH]1
active: [10]; at 50.0 µM 73.8% | [11]; at 50.0 µM 82.9% | [15]; [18] 81% | [15]; at 50.0 µM 84.5% | [16]; at 11.0 µM 73% | [16]; at 33.0 µM 88% | [16]; at 100.0 µM 89%
inactive: [1]; at 1.2 µM 1% | [1]; at 3.7 µM 6% | [1]; at 11.0 µM 36% | [1]; at 33.0 µM 56% | [1]; at 100.0 µM 63% | [2]; at 1.2 µM 3% | [2]; at 3.7 µM 6% | [2]; at 11.0 µM 37% | [2]; at 33.0 µM 57% | [2]; at 100.0 µM 49% | [3]; at 1.2 µM 2% | [3]; at 3.7 µM 7% | [3]; at 11.0 µM 28% | [3]; at 33.0 µM 43% | [3]; at 100.0 µM 42% | [4]; at 1.2 µM 3% | [4]; at 3.7 µM -2% | [4]; at 11.0 µM 21% | [4]; at 33.0 µM 31% | [4]; at 100.0 µM 46% | [5]; at 1.2 µM 3% | [5]; at 3.7 µM 17% | [5]; [17] -11% | [5]; at 11.0 µM 31% | [5]; at 33.0 µM 49% | [5]; [18] 40% | [5]; at 50.0 µM 61.9% | [5]; at 100.0 µM 60% | [6]; at 1.2 µM 0% | [6]; at 3.7 µM -2% | [6]; [17] -3% | [6]; at 11.0 µM 27% | [6]; at 33.0 µM 31% | [6]; [18] 15% | [6]; at 50.0 µM 52.4% | [6]; at 100.0 µM 21% | [7]; at 1.2 µM -1% | [7]; at 3.7 µM 1% | [7]; at 11.0 µM 12% | [7]; at 33.0 µM 15% | [7]; at 100.0 µM 10% | [8]; [17] -1% | [8]; [18] 67% | [8]; at 50.0 µM 60.9% | [9]; at 1.2 µM -3% | [9]; at 3.7 µM 6% | [9]; at 11.0 µM 32% | [9]; at 33.0 µM 43% | [9]; at 100.0 µM 48% | [10]; [17] -29% | [10]; [18] 29% | [11]; at 1.2 µM 9% | [11]; at 3.7 µM 1% | [11]; [17] 7% | [11]; at 11.0 µM 27% | [11]; at 33.0 µM 39% | [11]; [18] 50% | [11]; at 100.0 µM 40% | [12]; at 1.2 µM 0% | [12]; at 3.7 µM 8% | [12]; at 11.0 µM 51% | [12]; at 33.0 µM 57% | [12]; at 100.0 µM 55% | [13]; at 1.2 µM -3% | [13]; at 3.7 µM 5% | [13]; at 11.0 µM 17% | [13]; at 33.0 µM 28% | [13]; at 100.0 µM 39% | [14]; at 1.2 µM 3% | [14]; at 3.7 µM 8% | [14]; at 11.0 µM 41% | [14]; at 33.0 µM 62% | [14]; at 100.0 µM 66% | [15]; [17] -3% | [16]; at 1.2 µM 5% | [16]; at 3.7 µM 28%
